Screening results: PubChem BioAssay, National Center for Advancing Translational Sciences (NCATS)
Hits are enriched below; roughly 19% of the tested compounds scored in any of these assays.
HT1080NT lethal: kills 2HG-producing HT-1080-NT fibrosarcoma cells | Potency, µM (series often up to 46.1 µM), for inactives: at the top dose activity, negative = less viability, actives largely listed as cytotoxic | HT-1080-NT fibrosarcoma viability, CellTiter-Glo ATP luminescence, 48 h | actives 1.6% (n = 360,000);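 note: NT is the 2HG producing partner of a matched IDH1 knockdown line; potency is the fitted concentration of half-maximal effect; 0% = DMSO-treated cells and -100% = media-only wells without cells; nearly all actives have a fitted effect of over 55% in size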
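A 48-hour cytotoxicity screen used HT-1080-NT cells plated 2 hours before compound delivery. ATP-based CellTiter-Glo luminescence measured viability, normalized to DMSO and no-cell controls.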
ELG1 repair inh: inhibitors of ELG1-dependent DNA repair in HEK293T cells | HEK293T ELG1-luciferase reporter, luminescence, 16 h; DNA damage induced by 5-fluorouridine | Potency, µM (titrated, usually from 46.1 µM), inactives show at the highest dose activity change, negative = inhibition, most hits filed as inhibitors | actives 2.3% (n = 330,000) | AID 504467; note: potency is the fitted concentration of half-maximal effect; nearly all actives have a fitted effect of over 55% in size
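Step one: seed 2,000 cells per well. Step two: pin-transfer compound or DMSO alongside 5-fluorouridine. Step three: incubate 16 hr, 37 °C, 5% CO2. Step four: add ONE-Glo, wait 30 min, read luminescence.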
TDP1 cell noCPT: qHTS for Inhibitors of human tyrosyl-DNA phosphodiesterase 1 (TDP1): qHTS in cells in absence of CPT; DT40 Tdp1-/- hTDP1 cells, no CPT, ATP luminescence, 48 h; Potency, µM (doses to about 46.2 µM), inactives show at the top dose activity change, negative = growth inhibition, hits mostly inhibitors; actives 15% (n = 420,000); note: potency is the fitted concentration of half-maximal effect; nearly all actives have a fitted effect of over 55% in size
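Seeded 400 DT40-hTDP1 cells/well (vehicle DMSO, no 20 nM CPT); pinned compounds; ≥48 hr at 37 °C; CellTiter-Glo luminescence as viability measure.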
HT1080 IDH1KD tx: kills HT-1080 cells with IDH1 knockdown; HT-1080 IDH1 knockdown viability, ATP luminescence, 48 h; Potency, µM (titrated, usually from 46.1 µM), inactives show at the top dose activity, negative = toxicity, usual class: cytotoxic; actives 2% (n = 360,000); AID 686971;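 note: potency is the fitted concentration of half-maximal effect; 0% = DMSO wells and -100% = cell-free medium wells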
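% activity derives from luminescence (CellTiter-Glo), normalised to DMSO and no-cell wells. HT-1080-IDH1KD cells, 750/well, had 48 h compound exposure at 37 °C.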
TDP1 cell CPT: DT40-hTDP1 cell growth loss with CPT; chicken DT40 Tdp1-/-;hTDP1 cells + 20 nM CPT, ATP luminescence, 48 h; Potency, µM (top dose mostly 46.2 µM), inactives show at the highest dose activity change, negative = growth inhibition, hits mostly inhibitors; AID 686979; actives 12% (n = 420,000); note: potency is the fitted concentration of half-maximal effect; nearly all actives have a fitted effect of over 55% in size
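Chicken DT40 Tdp1-/- cells complemented with human TDP1, 400 cells/well, exposed to compounds plus 20 nM camptothecin for at least 48 h at 37 C; viability read as ATP content by CellTiter-Glo luminescence.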
IL-1B inflam inh: inhibitors of inflammasome signaling (IL-1 beta secretion) | actives 4.7% (n = 360,000) | activity change, % at 57.5 µM | AID 743279 | THP-1 LPS/ATP IL-1B secretion, AlphaLISA, 16 h; hits give low values; in the data active = activity change below about -50%; inconclusive = mostly about -30% to -49%
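Secreted IL-1B measured by AlphaLISA bead assay after 16 h compound exposure of THP-1 cells; compounds (final up to 57.5 uM) added 1 h before LPS (250 ng/mL) and ATP (1.25 mM) stimulation; lower signal means less secretion.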
Active calls of the source: *; i = inactive; ? = inconclusive; · = no result shown; [ ] = dose if it differs, or a comment. Unless noted, calls come from the whole dose curve; as a rule, active = well fitted curve in the direction sought with a large enough effect; inconclusive = small, poorly fitted or top-dose-only effect, or another doubt; inactive = no such curve, though single readings can be large; an effect the other way counts as inactive or inconclusive. Unless noted, % is set by controls: 0 for no effect and ±100 for the full control effect.

SMILES	HT1080NT lethal	ELG1 repair inh	TDP1 cell noCPT	HT1080 IDH1KD tx	TDP1 cell CPT	IL-1B inflam inh
Fc1cccc(-n2ncc3c2ncn2nc(Cc4ccccc4)nc32)c1	·	·	-26%	·	3%	·
COc1ccc(CN2CCN(C(=O)c3ccc(-c4ccccc4)cc3)CC2)c(OC)c1OC	3%	21%	?	14%	?	16
O=C1C=C(Nc2cccc3cccnc23)c2ccccc2C1=O	?	?	7.3µM*	2.1µM*	5.8µM*	-78*
COc1ccc(-c2nc3ccccc3c(=O)n2O)cc1	?	15%	26%	?	-14%	-22
O=C(Cn1cnc2c(nnn2Cc2ccc(F)cc2)c1=O)NCc1ccc(F)cc1	?	-21%	?	18µM*	?	22
COc1ccccc1-c1nnc(C2CCN(C(=O)c3cccc(Cl)c3)CC2)o1	·	·	16µM*	·	?	·
COc1ccc(CCNC(=O)C2CCCN(S(=O)(=O)c3cc(C)ccc3OC)C2)cc1OC (stereo not given)	3%	?	?	-7%	?	12
Cc1csc(CNc2ncnc3ccc(-c4ccccc4Cl)cc23)c1	·	-8%	·	·	·	·
CCOc1ccccc1NC(=O)c1ccc2c(=O)n3c(nc2c1)CCCCC3	2%	-5%	?	10%	16µM*	?
CCc1cc(=O)oc2cc(C)cc(OC(C)C(=O)NC3CCN(Cc4ccccc4)CC3)c12 (stereo not given)	-16%	-2%	?	-6%	?	-63*
CCc1cccc(NS(=O)(=O)c2ccc3c(c2)CC(C)N3C(=O)C2CC2)c1 (stereo not given)	·	·	3.7µM*	·	6.5µM*	·
Cc1cccc(C)c1NC(=O)c1cnn(-c2ccccc2)c1C	20%	0%	-12%	8%	-18%	-62*
CN(C)c1ccc(-c2ccnc3c2CC(C)(C(=O)NCc2ccccc2)O3)cc1 (stereo not given)	?	·	5.2µM*	?	2.9µM*	46
Nn1cnc2cc3ccccc3cc2c1=O	·	?	2%	·	-13%	18
CCn1cc(C(=O)N2CCCC(N3CCN(c4cccc(C(F)(F)F)c4)CC3)C2)cn1 (stereo not given)	0%	14%	?	-1%	?	4
Cn1c(N2CCN(C(=O)Nc3ccc(C(F)(F)F)cc3)CC2)nc2ccccc21	-5%	?	21µM*	-18%	18µM*	-13
Clc1ccc(CNc2ccc(N3CCN(Cc4ccccc4)CC3)cc2)cc1	-28%	?	?	?	?	-58*
C[N+]1(CC2COC3(CCCCC3)O2)CCCCC1 (stereo not given)	4%	14%	-4%	-1%	-11%	7
CCc1ccccc1NC(=O)c1noc(C(C)C)c1[N+](=O)[O-]	?	17%	?	?	15µM*	?
COc1ccc(Cl)cc1NC(=O)CN(C)C(=O)c1cc2ccccc2cc1O	-11%	-8%	?	-20%	?	-5
CC(C)OC(=O)C(C(=O)C(F)(F)F)c1cc(NS(=O)(=O)c2ccc3ccccc3c2)c2ccccc2c1O (stereo not given)	8.2µM*	?	21µM*	12µM*	23µM*	-61*
Cc1ccc2c(c1)CCCN2CC(=O)Nc1cc(S(=O)(=O)N2CCCC2)ccc1Cl	-1%	2%	15µM*	-9%	21µM*	12
O=C(CNC(=O)c1ccc(Br)o1)NNC(=O)COc1ccccc1Cl	2%	24%	9%	-2%	-2%	11
COc1ccc(OC)c(CN2CCC(N3CCC(C(=O)NC4CC4)CC3)CC2)c1	-3%	?	15%	0%	-21%	-8
Oc1ccc(/C=N/n2cc(-c3ccccc3)[nH]c2=S)cc1	4%	15%	?	-4%	?	-6
SMILES	HT1080NT lethal	ELG1 repair inh	TDP1 cell noCPT	HT1080 IDH1KD tx	TDP1 cell CPT	IL-1B inflam inh
N=c1n(CC(=O)c2cccc([N+](=O)[O-])c2)c2ccccc2n1Cc1ccccc1	-23%	-12%	21µM*	?	16µM*	-104*
Cc1ccc(C(=O)Nc2cccc(OCc3cc(=O)n4c5c(sc4n3)CCCC5)c2)cc1	·	·	-15%	·	-16%	·
Cc1ccc(-c2nc(CS(=O)CC(=O)N3CCN(c4cccc(Cl)c4)CC3)c(C)o2)cc1 (stereo not given)	·	·	?	·	16µM*	·
Cc1c(C(=O)Nc2ccccc2)sc2nc(-c3cc4ccccc4oc3=O)[nH]c(=O)c12	·	·	-24%	·	-4%	·
Cc1csc2nc(-c3cccc(NC(=O)c4c(F)cccc4F)c3)cn12	·	·	23µM*	·	23µM*	·
O=[N+]([O-])c1ccc(C=C2c3ccccc3-c3ccccc32)cc1	·	·	18µM*	·	-24%	·
O=[N+]([O-])c1ccccc1S(=O)(=O)NC1CCCC1	23%	4%	-3%	14%	0%	17
O=C(NC1CCN(Cc2ccccc2)CC1)c1ccc(I)cc1	·	·	-12%	·	-22%	·
O=C(NC1CCCC1)C1C(c2ccc(C(F)(F)F)cc2)=Nc2ccccc2N1C(=O)c1ccccc1 (stereo not given)	-4%	·	?	-26%	?	43
COc1cc(/C=C2/SC(=Nc3ccc(O)cc3)NC2=O)cc(OC)c1O	-27%	16%	12µM*	-9%	16µM*	29
Cc1nc2cc(OCc3cc(C(=O)NC(C)c4cnn(C)c4)no3)ccc2s1 (stereo not given)	0%	6%	?	-8%	-26%	i
CC(Sc1nnc(CN2CCCC2)n1Cc1ccccc1)C(=O)Nc1ccc(F)c(F)c1F (stereo not given)	-2%	·	?	-3%	?	?
CC1CCC(NC(=O)CN2C(=O)c3ccccc3S2(=O)=O)CC1 (stereo not given)	14%	?	3%	9%	2%	-9
CC1(Cc2ccc(Cl)cc2)C(=O)Nc2ccc(-c3ccc(F)c(Cl)c3)cc21 (stereo not given)	?	·	?	?	?	-19
N#CC1=C2SCC(O)(c3ccccc3)N2C(=O)CC1c1ccccc1 (stereo not given)	1.3µM*	-6%	1.6µM*	?	1.3µM*	-11
O=C(O)CC(Cc1ccc(Cl)cc1)C(=O)Nc1cc(Cl)ccc1Cl (stereo not given)	-1%	16%	-7%	-1%	11%	24
COC(=O)[C@@H]1C[C@@]2(O)[C@H](O)[C@H](O)[C@H](O)C[C@H]2N1Cc1ccc(-c2ccccc2)cc1	0%	5%	-8%	4%	-29%	-71*
